Results filed as inconclusive are left out. Active and inactive are the calls of the source. Unless noted, calls come from the whole dose curve; as a rule, active = well fitted curve in the direction sought with a large enough effect; inconclusive = small, poorly fitted or top-dose-only effect, or another doubt; inactive = no such curve, though single readings can be large; an effect the other way counts as inactive or inconclusive.
Key:
[1] = Primary qHTS to identify inhibitors of SARS-CoV-2 cell entry (AID 1645846; calls by dose curve; note: nearly all actives have a fitted effect of over 45% in size; note: potency is the fitted concentration of half-maximal effect); settings: SARS-CoV-2 pseudovirus cell entry assay, luminescence; activity change, negative = inhibition: at 57.1 µM (top of the series) unless noted
How it was run: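 Data are normalized to wells receiving SARS-CoV-2-S pseudoparticles and those given bald particles. Entry signal was luciferase luminescence in stable hACE2 Expi293F cells, 48 hr post-infection, after 1 hr compound pretreatment.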

[2] = qHTS for differential inhibitors of proliferation of Plasmodium falciparum line 7G8 (AID 1815);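 note: parasite growth measured after three days of incubation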; note: potency is the fitted concentration of half-maximal effect;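 for activity change, negative = inhibition: plate controls were vehicle wells for no effect and reference inhibitor wells for full effect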
[3] = qHTS for differential inhibitors of proliferation of Plasmodium falciparum line GB4 (AID 1816); settings: Potency: Plasmodium falciparum GB4 proliferation inhibition;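 note: parasite growth measured after 72 h incubation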; note: potency is the fitted concentration of half-maximal effect;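 for activity change, negative = inhibition: 0% = vehicle DMSO and -100% = reference inhibitor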
[4] = qHTS for differential inhibitors of proliferation of Plasmodium falciparum line 3D7 (AID 1876); note: potency is the fitted concentration of half-maximal effect
[5] = qHTS for differential inhibitors of proliferation of Plasmodium falciparum line Dd2 (AID 1882); settings: Potency: Plasmodium falciparum Dd2 proliferation inhibition; note: nearly all actives have a fitted effect of over 65% in size; note: potency is the fitted concentration of half-maximal effect;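 for activity change, negative = inhibition: compound exposure of 72 h on infected erythrocytes; plate controls were DMSO vehicle for no effect and 0.29 µM artemisinin for full effect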
How it was run: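 SYBR Green I DNA fluorescence read-out, ex 485/em 535 nm. Signals were normalized to 0.29 uM artemisinin and DMSO wells, then corrected using vehicle-only plates flanking each stack. Parasite growth ran 72 h in erythrocytes before lysis.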

[6] = qHTS for differential inhibitors of proliferation of Plasmodium falciparum line W2 (AID 1883); settings: Potency: Plasmodium falciparum W2 proliferation inhibition;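 note: potency is the fitted concentration of half-maximal effect; parasites grown with compound for 72 h before lysis and staining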
[7] = qHTS for differential inhibitors of proliferation of Plasmodium falciparum line HB3 (AID 1886); settings: Potency: Plasmodium falciparum HB3 proliferation inhibition;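 note: parasites grown with compound for 72 h before SYBR Green readout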; note: potency is the fitted concentration of half-maximal effect;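 for activity change, negative = inhibition: plate controls were vehicle for no effect and reference inhibitor for full effect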
[8] = target: Ferritin light chain (Equus caballus) (UniProt P02791); experiment: qHTS Validation Assay for Identification of Novel General Anesthetics (AID 2323); note: % is set by controls: 0 for no effect and ±100 for the full control effect
Chain of Ferritin light chain (Equus caballus) (P02791 2-175 limits assumed): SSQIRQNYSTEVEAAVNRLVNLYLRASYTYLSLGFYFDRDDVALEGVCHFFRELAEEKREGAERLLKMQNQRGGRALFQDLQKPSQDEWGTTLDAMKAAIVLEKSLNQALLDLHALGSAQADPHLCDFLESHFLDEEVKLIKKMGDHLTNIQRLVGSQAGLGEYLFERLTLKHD
How it was run: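 Apoferritin from horse spleen (10 uM) was mixed with 1-aminoanthracene at 50% saturation in PBS, then compounds were added. After 10 min at room temperature, fluorescence was read (ex 380 nm, em 535 nm) and normalized to free-probe and complex controls.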

[9] = target: ATP-dependent DNA helicase Q1 (Homo sapiens) (UniProt P46063); experiment: qHTS Validation Assay for Inhibitors of RecQ-Like Dna Helicase 1 (RECQ1) (AID 2353);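 note: plate controls were DMSO vehicle for no effect and enzyme-free control for full effect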
Chain of ATP-dependent DNA helicase Q1 (Homo sapiens) (P46063 whole entry, looked up): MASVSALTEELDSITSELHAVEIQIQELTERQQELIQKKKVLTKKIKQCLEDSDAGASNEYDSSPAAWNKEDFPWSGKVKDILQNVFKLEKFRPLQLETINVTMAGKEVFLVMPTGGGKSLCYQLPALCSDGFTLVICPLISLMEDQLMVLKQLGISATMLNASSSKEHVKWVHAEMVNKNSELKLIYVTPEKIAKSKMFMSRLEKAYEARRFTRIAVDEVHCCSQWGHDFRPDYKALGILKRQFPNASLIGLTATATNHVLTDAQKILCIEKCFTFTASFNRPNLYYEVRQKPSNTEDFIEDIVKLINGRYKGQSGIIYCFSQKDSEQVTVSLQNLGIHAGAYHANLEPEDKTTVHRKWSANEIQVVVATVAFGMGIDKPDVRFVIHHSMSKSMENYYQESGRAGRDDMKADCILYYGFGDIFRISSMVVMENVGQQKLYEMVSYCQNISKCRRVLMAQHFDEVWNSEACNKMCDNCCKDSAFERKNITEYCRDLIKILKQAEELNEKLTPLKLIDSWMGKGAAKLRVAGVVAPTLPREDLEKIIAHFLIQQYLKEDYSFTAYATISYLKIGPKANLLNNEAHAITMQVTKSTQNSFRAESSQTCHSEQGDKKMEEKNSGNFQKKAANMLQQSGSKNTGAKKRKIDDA
How it was run: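 50 nM RECQ1T1 preincubated 15 min with compound in Tris pH 8.0 buffer with MgCl2, DTT, Tween-20 and 2.5 ug/ml poly(dI-dC); started with 200 nM TAMRA/BHQ-2 forked duplex and 2 mM ATP. Unwinding read as fluorescence (525/598 nm), two reads 2 h apart.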

[10] = target: Thyrotropin receptor (Homo sapiens) (UniProt P16473); experiment: qHTS Assay for Antagonists of the Thyroid Stimulating Hormone Receptor (AID 488980); note: 0% is about no effect
Chain of Thyrotropin receptor (Homo sapiens) (P16473 whole entry, looked up): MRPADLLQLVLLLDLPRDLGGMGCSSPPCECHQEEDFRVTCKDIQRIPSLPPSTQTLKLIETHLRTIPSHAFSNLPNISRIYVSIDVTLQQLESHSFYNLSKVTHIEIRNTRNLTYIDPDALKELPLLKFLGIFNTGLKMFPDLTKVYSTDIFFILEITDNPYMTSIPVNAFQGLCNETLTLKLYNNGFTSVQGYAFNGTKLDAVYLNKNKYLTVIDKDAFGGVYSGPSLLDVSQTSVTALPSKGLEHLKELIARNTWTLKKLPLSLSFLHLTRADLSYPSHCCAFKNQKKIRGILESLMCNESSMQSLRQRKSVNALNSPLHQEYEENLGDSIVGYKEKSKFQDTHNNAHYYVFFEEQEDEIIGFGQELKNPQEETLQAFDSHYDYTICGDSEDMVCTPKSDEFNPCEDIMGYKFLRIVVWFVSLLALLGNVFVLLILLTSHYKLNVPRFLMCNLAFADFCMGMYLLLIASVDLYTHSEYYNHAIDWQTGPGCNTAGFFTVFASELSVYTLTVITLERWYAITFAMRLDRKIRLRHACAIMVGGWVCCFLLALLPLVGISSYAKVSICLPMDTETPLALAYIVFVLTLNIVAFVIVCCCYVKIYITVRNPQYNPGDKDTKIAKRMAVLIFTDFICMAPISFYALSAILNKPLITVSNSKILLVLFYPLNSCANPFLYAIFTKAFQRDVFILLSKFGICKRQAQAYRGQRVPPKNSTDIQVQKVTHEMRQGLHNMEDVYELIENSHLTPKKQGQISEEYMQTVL
How it was run: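 Cells expressing human TSHR (HEK293) are dispensed in HBSS/HEPES containing 70 uM RO 20-1724, compound is added, then TSH at EC80 (4 nM final). Antibody in lysis buffer follows, 30 minutes at room temperature before HTRF detection.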

[11] = target: Thyrotropin-releasing hormone receptor (Homo sapiens) (UniProt P34981); experiment: qHTS for Small Molecule Agonists and Allosteric Enhancers of Human TRH Receptor: Validation Screen for Agonists (AID 493127;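 active = calcium activation more than 3 SD above the typical response in the agonist read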;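 note: intracellular calcium rise by fluo-8 fluorescence before TRH EC20 addition; 0% is about no effect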); settings: TRH receptor agonist cell assay; at 2 µM; stronger effect = higher value
Chain of Thyrotropin-releasing hormone receptor (Homo sapiens) (P34981 whole entry, looked up): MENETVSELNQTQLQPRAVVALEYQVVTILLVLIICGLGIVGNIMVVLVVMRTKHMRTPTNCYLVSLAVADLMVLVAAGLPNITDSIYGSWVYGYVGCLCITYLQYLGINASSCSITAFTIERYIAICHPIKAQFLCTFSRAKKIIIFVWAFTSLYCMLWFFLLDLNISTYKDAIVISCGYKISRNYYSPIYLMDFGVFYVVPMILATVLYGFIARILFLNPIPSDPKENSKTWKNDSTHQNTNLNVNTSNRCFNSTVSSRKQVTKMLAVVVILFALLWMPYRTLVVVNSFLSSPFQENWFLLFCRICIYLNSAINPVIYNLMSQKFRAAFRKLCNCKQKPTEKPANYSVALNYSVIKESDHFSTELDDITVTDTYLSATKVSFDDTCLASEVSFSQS
How it was run: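 Gq-coupled calcium mobilization in TRHR cells after compound addition, monitored kinetically with fluo-8 dye on an FDSS reader.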

[12] = target: Galactokinase (Homo sapiens) (UniProt P51570); experiment: qHTS Validation Assay for Inhibitors of Human Galactokinase (GALK) (AID 493189); note: 0% is about no effect
Chain of Galactokinase (Homo sapiens) (P51570 whole entry, looked up): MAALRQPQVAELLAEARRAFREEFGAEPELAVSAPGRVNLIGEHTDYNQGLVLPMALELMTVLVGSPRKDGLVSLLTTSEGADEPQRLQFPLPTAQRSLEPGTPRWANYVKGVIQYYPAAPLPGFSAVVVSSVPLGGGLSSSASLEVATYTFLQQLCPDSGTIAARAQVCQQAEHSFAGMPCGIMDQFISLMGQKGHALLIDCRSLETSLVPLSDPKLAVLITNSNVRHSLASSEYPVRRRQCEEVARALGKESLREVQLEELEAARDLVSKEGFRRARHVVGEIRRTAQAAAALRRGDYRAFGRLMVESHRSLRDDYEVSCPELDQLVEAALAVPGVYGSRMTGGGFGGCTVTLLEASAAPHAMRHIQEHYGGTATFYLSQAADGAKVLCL
How it was run: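 Compounds were pin-transferred into ATP buffer, then GALK-galactose mix was added (final 5 nM enzyme, 100 uM galactose, 35 uM ATP). After 1 h at room temperature, remaining ATP was measured luminescently.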

[13] = target: Cytochrome P450 2C9 (Homo sapiens) (UniProt P11712); experiment: qHTS Assay for Inhibitors and Substrates of Cytochrome P450 2C9 (AID 883); note: nearly all actives have a fitted effect of over 60% in size; note: potency is the fitted concentration of half-maximal effect; for activity change, negative = inhibition: % is set by controls: 0 for no effect and ±100 for the full control effect
Chain of Cytochrome P450 2C9 (Homo sapiens) (P11712 whole entry, looked up): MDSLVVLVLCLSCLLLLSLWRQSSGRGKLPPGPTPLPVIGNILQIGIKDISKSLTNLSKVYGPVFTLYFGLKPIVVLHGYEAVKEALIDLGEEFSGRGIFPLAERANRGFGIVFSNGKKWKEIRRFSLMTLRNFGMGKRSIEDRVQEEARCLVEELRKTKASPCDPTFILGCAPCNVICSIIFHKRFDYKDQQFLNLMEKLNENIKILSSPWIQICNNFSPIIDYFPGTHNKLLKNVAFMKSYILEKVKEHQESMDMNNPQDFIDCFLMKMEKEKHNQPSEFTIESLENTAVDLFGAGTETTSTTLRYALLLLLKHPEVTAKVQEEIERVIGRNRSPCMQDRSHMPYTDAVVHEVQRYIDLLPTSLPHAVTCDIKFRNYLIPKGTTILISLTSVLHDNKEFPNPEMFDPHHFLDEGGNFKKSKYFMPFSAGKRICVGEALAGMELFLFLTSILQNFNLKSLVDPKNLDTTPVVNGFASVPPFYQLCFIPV
How it was run: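 Human CYP2C9 (10nM) hydroxylated Luciferin-H (100uM, at its KM) to luciferin in 25mM KPO4. Compound was preincubated 10 min at 37C, then NADPH regeneration started a 60 min reaction at 37C. Luminescence was read after detection reagent, normalized to 57uM sulphaphenazole.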

[14] = target: Estrogen receptor (Homo sapiens) (UniProt P03372); experiment: qHTS assay for small molecule antagonists of estrogen receptor alpha signaling (AID 588513; active = well fitted curve in the direction sought with a large enough effect in the signal ratio, with a control signal flat, not every such curve was filed as active; the % refers to the signal ratio; note: % is set by controls: 0 for no effect and ±100 for the full control effect)
Chain of Estrogen receptor (Homo sapiens) (P03372 whole entry, looked up): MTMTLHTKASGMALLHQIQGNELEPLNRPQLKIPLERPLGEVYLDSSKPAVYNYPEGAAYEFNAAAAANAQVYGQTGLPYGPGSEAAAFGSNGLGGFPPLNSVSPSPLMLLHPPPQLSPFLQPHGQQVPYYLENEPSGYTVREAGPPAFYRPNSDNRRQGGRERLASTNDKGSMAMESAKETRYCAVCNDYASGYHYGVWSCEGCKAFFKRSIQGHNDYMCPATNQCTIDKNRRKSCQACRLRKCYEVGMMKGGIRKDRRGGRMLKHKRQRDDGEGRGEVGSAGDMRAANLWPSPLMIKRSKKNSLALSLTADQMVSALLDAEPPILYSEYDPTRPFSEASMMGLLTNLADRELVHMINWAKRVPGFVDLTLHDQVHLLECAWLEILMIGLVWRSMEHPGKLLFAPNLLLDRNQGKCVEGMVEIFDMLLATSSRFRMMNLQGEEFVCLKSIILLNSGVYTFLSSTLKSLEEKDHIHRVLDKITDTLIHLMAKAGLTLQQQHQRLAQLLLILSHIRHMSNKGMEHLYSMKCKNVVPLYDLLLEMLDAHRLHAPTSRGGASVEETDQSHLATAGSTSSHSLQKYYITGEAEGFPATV
How it was run: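 Cells were plated at 5000/well and incubated 4 h at 37 C. Compounds were added as 1:2 dilution series, duplicates. 17-beta-estradiol (0.5nM final) was added for 18 h before CCF4 detection.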

[15] = MultiTox-Fluor Cytotoxicity Assay - LYMP1-003 - Dead Cells (AID 961); note: nearly all actives have a fitted effect of over 70% in size; note: potency is the fitted concentration of half-maximal effect
How it was run: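 Acute toxicity is scored as increased dead-cell protease activity in human lymphoblastoid LYMP1-003 cells after 16 h compound exposure in complete culture medium. Activity is normalized to DMSO basal and 15 uM tetraoctylammonium bromide as full response.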

[16] = Cell Viability - LYMP2-002 (AID 977); note: potency is the fitted concentration of half-maximal effect
How it was run: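 Luminescent ATP readout (CellTiter-Glo, 30 min room temperature) after 24 h compound exposure at 37 C of a human lymphoblastoid line, 2500 cells/well. AC50 values derived by standard Hill fitting of qHTS concentration-response data.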

[17] = Cell Viability - LYMP2-006 (AID 978);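 note: cells exposed to compound for 24 hours; nearly all actives have a fitted effect of over 60% in size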; note: potency is the fitted concentration of half-maximal effect
How it was run: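 Concentration-dependent loss of intracellular ATP in a human lymphoblastoid line after 24 hr treatment at 37 C was measured by CellTiter-Glo luminescence, with AC50 values obtained from standard Hill-equation modelling.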

[18] = Cell Viability - LYMP2-024 (AID 988);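 note: cells exposed to compound for 24 hr at 37 °C; nearly all actives have a fitted effect of over 60% in size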; note: potency is the fitted concentration of half-maximal effect
How it was run: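 Acute toxicity is measured as concentration-dependent loss of intracellular ATP in a human lymphoblastoid line treated 24 hours at 37 C. Luciferase luminescence quantifies ATP; AC50 values come from standard Hill-equation modelling.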

[19] = Cell Viability - LYMP1-002 - Assay at 24 hr (AID 993); note: potency is the fitted concentration of half-maximal effect
How it was run: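 qHTS, LYMP1-002 lymphoblastoid, 24 h cpd, 37 C, CellTiter-Glo ATP luminescence; AC50 via Hill eq.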

[20] = target: Vitamin D3 receptor (Homo sapiens) (UniProt P11473); experiment: qHTS assay for small molecule agonists of vitamin D receptor signaling (AID 588543; calls by dose curve;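 note: 0% = DMSO basal and 100% = reference agonist control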)
Chain of Vitamin D3 receptor (Homo sapiens) (P11473 whole entry, looked up): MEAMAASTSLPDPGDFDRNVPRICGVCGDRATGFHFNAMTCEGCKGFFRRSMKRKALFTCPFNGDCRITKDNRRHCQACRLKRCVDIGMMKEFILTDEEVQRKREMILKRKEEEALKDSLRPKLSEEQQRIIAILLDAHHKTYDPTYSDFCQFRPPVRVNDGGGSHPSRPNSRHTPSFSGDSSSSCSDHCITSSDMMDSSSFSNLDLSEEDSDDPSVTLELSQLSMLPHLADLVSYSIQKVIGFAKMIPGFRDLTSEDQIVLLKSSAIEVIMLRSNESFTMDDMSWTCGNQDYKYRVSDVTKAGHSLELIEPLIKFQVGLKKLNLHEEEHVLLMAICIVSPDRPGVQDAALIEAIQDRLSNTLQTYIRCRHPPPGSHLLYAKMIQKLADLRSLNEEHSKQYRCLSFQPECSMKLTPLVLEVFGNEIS
How it was run: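 qHTS in agonist mode: compound titrations stimulate a VDR-driven β-lactamase reporter in HEK293T cells over 16 h at 37 °C. Response normalized to 50 nM 1α,25-dihydroxyvitamin D3 = 100%, DMSO = 0%; Hill fitting gives EC50 and maximal response.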

Cc1cc(-n2c(=O)[nH]c(=O)n(C)c2=O)ccc1Oc1ccc(S(=O)(=O)C(F)(F)F)cc1
active: Potency [1] 17.8 µM

CCCCC(=O)O[C@H]1CC[C@H]2[C@@H]3CCc4cc(O)ccc4[C@H]3CC[C@]12C
-64.3%: activity change, negative = inhibition [1]

Cc1[nH]c(/C=C2\C(=O)Nc3ccc(F)cc32)c(C)c1C(=O)NCCN1CCCC1
-9.79% [at 27.1 µM]: activity change, negative = inhibition [1]

CCCCCCCC(=O)CC[C@@H]1[C@@H](C/C=C\CCCC(=O)OC(C)C)[C@@H](O)C[C@H]1O
active: Potency [1] 25.1 µM

COc1cc([C@@H]2c3cc4c(cc3[C@@H](O[C@@H]3O[C@@H]5CO[C@@H](C)O[C@H]5[C@H](O)[C@H]3O)[C@H]3COC(=O)[C@H]23)OCO4)cc(OC)c1OP(=O)(O)O
active: Potency [1] 3.55 µM

O=C(O)c1ccc2nc(-c3cc(Cl)cc(Cl)c3)oc2c1
inactive: Potency [1]

C=CCN1CCc2cccc3c2C1Cc1ccc(O)c(O)c1-3 (stereo unspecified)
inactive: Potency [8] | outcome [9] | outcome [10] | activation [11] -2.75% | outcome [12]
active: Potency [2] 2.82 µM | Potency [3] 2 µM | Potency [4] 2.82 µM | Potency [5] 2.82 µM | Potency [6] 2.51 µM | Potency [7] 2 µM

O=C(c1ccco1)N1CCC[C@@]2(CCN(Cc3ccncc3)C2)C1
active: Potency [13] 3.16 µM

COCC(=O)N1CCC2(CCCN(Cc3ccncc3)C2)CC1
active: Potency [13] 5.01 µM

CC1=NCCc2c1[nH]c1cc(O)ccc21
inactive: Potency [13]

O=C(OC1CCN(CCCl)CC1)C(c1ccccc1)c1ccccc1
active: Potency [2] 7.94 µM | Potency [3] 5.62 µM | Potency [4] 12.6 µM | Potency [5] 7.08 µM | Potency [6] 2.24 µM | Potency [7] 11.2 µM
inactive: Potency [8] | outcome [9] | outcome [10] | activation [11] -9.25% | outcome [12]

N#Cc1cccc(NC(=O)N2CC[C@@]3(CCCN(C(=O)Oc4ccccc4)C3)C2)c1
inactive: Potency [13]

CCc1c(C(=O)OC)ncc2[nH]c3cc(OC)c(OC)cc3c12
active: Potency [2] 7.94 µM | Potency [3] 12.6 µM | Potency [4] 12.6 µM | Potency [6] 7.94 µM | Potency [7] 10 µM
inactive: Potency [5] | Potency [8] | outcome [9] | outcome [10] | activation [11] 0.312% | outcome [12]

CCCN1CCc2cccc3c2C1Cc1ccc(O)c(O)c1-3 (stereo unspecified)
active: Potency [2] 2.24 µM | Potency [3] 2 µM | Potency [4] 2.51 µM | Potency [5] 3.16 µM | Potency [6] 2 µM | Potency [7] 2 µM
inactive: Potency [8] | outcome [9] | outcome [10] | activation [11] 1.44% | outcome [12]

O=C(Oc1ccccc1)N1CCC2(CCN(Cc3ccncc3)CC2)CC1
active: Potency [13] 3.98 µM

CC(C)[C@@]1(NC(=O)[C@@H]2C[C@@H]3c4cccc5[nH]cc(c45)C[C@H]3N(C)C2)O[C@@]2(O)C3CCCN3C(=O)[C@H](Cc3ccccc3)N2C1=O (stereo partly specified)
active: Potency [2] 0.316 µM | Potency [3] 1.12 µM | Potency [4] 1 µM | Potency [5] 1.41 µM | Potency [6] 0.891 µM | Potency [7] 0.891 µM
inactive: Potency [8] | outcome [9] | outcome [10] | activation [11] 0.125% | outcome [12]

O=C(O)C1=CCCN(CCOC(c2ccc(C(F)(F)F)cc2)c2ccc(C(F)(F)F)cc2)C1
-6.97%: activity change, negative = inhibition [1]
active: Potency [13] 2.51 µM

C[C@]12CC[C@H](O)CC1=CCC1C2CC[C@]2(C)C(=O)CC[C@@H]12 (stereo partly specified)
inactive: Potency [2] | Potency [3] | Potency [4] | Potency [5] | Potency [7] | Potency [8] | outcome [9] | outcome [10] | activation [11] 0.438% | outcome [12]

CCCN1CCc2cc(O)cc3c2C1Cc1ccc(O)c(O)c1-3 (stereo unspecified)
active: Potency [2] 5.01 µM | Potency [3] 3.16 µM | Potency [4] 2.51 µM | Potency [5] 8.91 µM | Potency [6] 3.55 µM | Potency [7] 3.55 µM
inactive: Potency [8] | outcome [9] | outcome [10] | activation [11] 0.375% | outcome [12]

CNCC[C@@H](Oc1ccc(C(F)(F)F)cc1)c1ccccc1
active: Potency [6] 4.47 µM

COc1ccc2c(c1O)-c1c(OC)c(OC)cc3c1[C@H](C2)N(C)CC3
inactive: Potency [13]

O=S1OCC2C(CO1)C1(Cl)C(Cl)=C(Cl)C2(Cl)C1(Cl)Cl (stereo unspecified)
inactive: Potency [14]

COC(=O)NC(=S)Nc1ccccc1NC(=S)NC(=O)OC
inactive: Potency [15] | Potency [16] | Potency [17] | Potency [18] | Potency [19] | Potency [14] | outcome [20]

C/C=C/c1ccc2c(c1)OCO2
inactive: Potency [15] | Potency [16] | Potency [17] | Potency [18] | Potency [19] | outcome [20]

ClC1=C(Cl)C2(Cl)C3C4CC(C5OC45)C3C1(Cl)C2(Cl)Cl (stereo unspecified)
active: Potency [15] 10 µM | Potency [16] 31.6 µM | Potency [17] 31.6 µM | Potency [18] 39.8 µM | Potency [19] 12.6 µM
inactive: Potency [14] | outcome [20]

ClC(Cl)=C(c1ccc(Cl)cc1)c1ccc(Cl)cc1
inactive: Potency [15] | Potency [16] | Potency [17] | Potency [18] | Potency [19] | Potency [14] | outcome [20]

C=CCc1ccc(OC)cc1
inactive: Potency [15] | Potency [16] | Potency [17] | Potency [18] | Potency [19]

CCc1cccc(CC)c1N(COC)C(=O)CCl
inactive: Potency [15] | Potency [19] | Potency [14] | outcome [20]
active: Potency [18] 50.1 µM

CCOCN(C(=O)CCl)c1c(C)cccc1CC
active: Potency [17] 50.1 µM
inactive: Potency [16] | outcome [20]

CCNc1nc(Cl)nc(NC(C)C)n1
inactive: Potency [15] | Potency [16] | Potency [17] | Potency [18] | Potency [19] | Potency [14] | outcome [20]

COP(=S)(OC)Oc1ccc([N+](=O)[O-])cc1
inactive: Potency [15] | Potency [16] | Potency [17] | Potency [18] | Potency [19] | Potency [14] | outcome [20]

Source: PubChem BioAssay (NCATS)
